# The panel holds about 83,000 compounds, 20% with a hit somewhere; the sample as a whole holds those more often.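 Compound tested at a single concentration for 48 hours in 96-well plates; a percent growth value below 10 was scored as active.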 A number with no mark means an inactive call. Activity calls are given as the source filed them.
# Tested on: HL-60(TB) leukemia
# Test: NCI-60 one-dose screen, 48 h (100 = growth as untreated, 0 = no growth, -100 = all killed)
# Conditions: 10 µM unless noted
row,Structure (SMILES),growth
1,CC(C)CCNCC(O)Cn1c2ccccc2c2ccccc21 (stereo not given),-14.8% (active)
2,COC(=O)C1CC(=O)N(C(=O)Nc2ccc(Cl)cc2Cl)C1 (stereo not given),97.8%
3,CON1C(=O)CC[C@]2(C)[C@H]3CC[C@@H]4C([C@@]5(C)CCC(=O)O5)CC[C@@]4(C)[C@]3(C)CC[C@H]2C1(C)C (stereo not given in full),100%
4,O=C(N/N=C\c1cc(Cl)ccc1[N+](=O)[O-])c1ccco1,107%
5,COc1ccc2[nH]c(=O)c(/C=N/Nc3nc(-c4ccccc4)cs3)c(O)c2c1,83.9%
6,COc1ccc2c(c1)CCCN2c1c2ccccc2nc2ccccc12,5.6% (active)
7,COc1ccc(-c2cc(=O)[nH]c3c(OC)c4ccccc4c(OC)c23)cc1,-19.8% (active)
8,CCC(C)NCC(=O)O (stereo not given),100%
9,Cc1cccc(-[n+]2noc(N)n2)c1,30.8%
10,CCN(CCCOc1ccc2c(Nc3cc(CC(=O)Nc4cccc(F)c4)[nH]n3)ncnc2c1)CCOP(=O)(O)O,34.9%
11,CC(C)NC(=O)N1C(=O)CCC1NNC(=O)c1ccc([N+](=O)[O-])cc1 (stereo not given),107%
12,O=c1[nH]nc(-c2ccccc2)c2sc3ncc(-c4ccc(Br)cc4)n3c12,12.7%
13,COc1ccc(-c2nnc(COc3ccc(NS(=O)(=O)c4ccc(OC)cc4)cc3F)o2)cc1,76.6%
14,O=C(O)c1ccc([N+](=O)[O-])cc1S(=O)(=O)O,108%
15,Cc1cc2c3ccccc3ccc2[n+]2ccccc12,46.2%
16,CCCCN1CCCC[C@@H]1C(=O)N[C@H](C(=O)N(C)[C@H](CCc1nc(C(=O)N[C@@H](Cc2ccccc2)C[C@H](C)C(=O)OC)cs1)C(C)C)C(C)C,5.08% (active)
17,COc1cnc2c(c1)C(=O)c1c-2n(CCCN2CCCC2)c(=O)c2cc(F)ccc12,-28.7% (active)
18,CN1CCN(CC(=O)Nc2ccc(-c3nc4ccccc4s3)cc2)CC1,96.4%
19,[Ag].[Ag].[NH-]S(=O)(=O)c1ccc(N=Nc2cc(N=Nc3ccc(S([NH-])(=O)=O)cc3)c3c(NC(=O)C(Cl)Cl)cccc3c2OC(=O)C(Cl)Cl)cc1.[c-]1nccs1.[c-]1nccs1,44.2%
20,O=C(COc1ccc(/C=C2\CSc3ccccc3C2=O)cc1)c1ccc(Cl)cc1,80%

row,Structure (SMILES),growth
1,CNC(=O)c1cccc2cc(Oc3ccnc4cc(OCC5(N)CC5)c(OC)cc34)ccc12,91.6%
2,O=S(=O)(NCCCNc1nccc(-c2c(-c3cccc(F)c3)nc3sccn23)n1)c1cccc(F)c1,40.5%
3,N#CSCc1cc(Cl)c(CSC#N)cc1Cl,22.1%
4,COc1cc(OC)c(/C=C/C(=O)c2c(O)cc(OC)c(C3CCN(C)CC3)c2OC)c(OC)c1,-35.6% (active)
5,COP(=O)(OC)C(c1ccccc1)(c1ccccc1)c1ccccc1,45.3%
6,CC(C)(C)n1cc(-c2ccnc(NCCNS(=O)(=O)c3ccc(Cl)cc3)c2)c(-c2cccc(O)c2)n1,39.4%
7,C=CCc1c2c(c(OC)c3ccoc13)C(=O)/C(=C/c1ccccc1OC)O2,68.8%
8,N#CCNc1ccccc1N,95.2%
9,CN(C)CCCC1(c2ccc(F)cc2)OCc2cc(-c3ccc4cc[nH]c4c3)ccc21 (stereo not given),27.6%
10,COc1ccc(/C=C2\CN(Cc3cn(CCNc4ccnc5cc(Cl)ccc45)nn3)C/C(=C\c3ccc(OC)c(OC)c3)C2=O)cc1OC,-11.3% (active)
11,CCOC(=O)CNC,97.3%
12,CN(C)c1ccc(C(C#N)(c2ccccc2)c2ccc(N(C)C)cc2)cc1,61.9%
13,Cc1nn(-c2nc(-c3cc4ccccc4oc3=O)cs2)c(C)c1N=Nc1ccccc1,101%
14,Cn1c(=O)c2c(nc(Cl)n2CCl)n(C)c1=O,45.7%
15,COc1ccc2[nH]cc(-c3nc(-c4c[nH]c5ncccc45)cs3)c2c1,13.9%
16,COc1c(O)cc2oc3cc(O)c(CC=C(C)C)c(O)c3c(=O)c2c1CC=C(C)C,65.9%
17,CC1=NN(c2cccc(Cl)c2)C(=O)/C1=C\c1cn(CC(O)CN2CCCCC2)c2ccccc12 (stereo not given),25.7%
18,NCCOCCOc1ccccc1,108%
19,COc1ccc(C2CC(c3ccc(Nc4nc(Nc5ccc(F)cc5)nc(Nc5ccc(Cl)cc5)n4)cc3)=NN2C(C)=O)cc1 (stereo not given),206%
20,N#Cc1cnn(-c2nc3c(Cl)cccc3s2)c1N,97.7%

# From PubChem BioAssay (NCI)
